We go through 22 compounds from PubChem BioAssay.

Assay [1] concerns XIP peptide (Xip251-270) binding. The assay is described as follows: XIP fragment 251-270 binding compounds – biochemical, small-molecule microarray, fluorescence 635/667 nm, 0.1 µg/mL protein, primary screen (AID 1182). Particulars: fluorescent protein binding, 635 nm, higher = more signal, called active from +8 up or from −8 down.
For another assay, the system named is XIP peptide (Xip251-270). As to the kind of experiment: compounds binding XIP fragment 251-270 – biochemical, small-molecule microarray, fluorescence 635/667 nm, 0.5 µg/mL protein, primary screen (AID 1183). Conditions: fluorescence 635 nm, higher = more signal.
Assay [2] can be described thus: blood-stage malaria parasite viability loss – strain 3D7, DAPI fluorescence, 100 nL, primary screen (AID 1184).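 Note: parasites grown inside human red blood cells in medium with human serum.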 Particulars: P. falciparum 3D7 growth, 3 d, higher = more signal.
Assay [3] deals with Homeobox protein Hox-A13 (Mus musculus) (UniProt Q62424). As to the kind of experiment: disruptors of Hoxa13 oligonucleotide interaction – biochemical, fluorescence polarization, labeled oligonucleotide, primary screen (AID 1185). Particulars: Hoxa13:DNA binding, 15 min, higher = more signal, called active from +8 up or from −8 down. In general terms: In fluorescence polarisation assays a small probe gives low polarisation when free and higher when bound to something large.
Sequence of Homeobox protein Hox-A13 (Mus musculus) (Q62424 whole entry, looked up): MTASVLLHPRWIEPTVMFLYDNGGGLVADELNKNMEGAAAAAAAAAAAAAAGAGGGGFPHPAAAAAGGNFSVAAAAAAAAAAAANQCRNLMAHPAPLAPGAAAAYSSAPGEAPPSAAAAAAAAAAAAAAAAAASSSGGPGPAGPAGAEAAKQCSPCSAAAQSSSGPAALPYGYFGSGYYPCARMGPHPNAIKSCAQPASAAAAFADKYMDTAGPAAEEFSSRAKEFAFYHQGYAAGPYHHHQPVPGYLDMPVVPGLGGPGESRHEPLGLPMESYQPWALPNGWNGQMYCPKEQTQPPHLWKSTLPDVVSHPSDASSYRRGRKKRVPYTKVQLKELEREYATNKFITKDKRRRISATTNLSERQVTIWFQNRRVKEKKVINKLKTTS

Assay [4] can be described thus: blockers of DNA damage checkpoint Chk1 activation – imaging, HeLa, hydroxyurea, phospho-Chk1 antibody, percent positive cells, primary screen (AID 1186). Conditions: hydroxyurea-induced phospho-Chk1 immunofluorescence imaging, higher = more signal.
Assay [5] in a line: blockers of DNA damage checkpoint Chk1 activation – imaging, HeLa, hydroxyurea, phospho-Chk1 nuclear intensity, primary screen (AID 1187). Conditions: hydroxyurea-induced phospho-Chk1 immunofluorescence imaging, higher = more signal.

Active and inactive are the calls of the source. Unless noted, the rule behind the calls is not given here.

In the case of `C[N+](C)(C)CCCCNC(=O)[C@@H]1C[C@@H]2C(=O)N[C@@H](Cc3ccccc3)C(=O)N2[C@@H]1c1cccc(OCCO)c1`, the composite z-score in assay [1] was 1.09 (inactive); in the assay with XIP peptide (Xip251-270), 0.645. Also, the z-score in assay [2] is -0.421; in assay [3], -2.57 (inactive); in assay [4], 0.367 (inactive); in assay [5], 0.276 (inactive).
As for `CN1C(=O)C2C=CC(C(O)c3ccc([N+](=O)[O-])cc3)N(N3CCCCC3)C2C1=O` (configuration not stated), the composite z-score in assay [1] was 0.0993 (inactive); in the assay on XIP peptide (Xip251-270), 0.471. In addition, the z-score in assay [2] is -0.114; in assay [3], -3.98 (inactive); in assay [4] it was -0.224 (inactive); in assay [5], -0.167 (inactive).
As for `COC(=O)[C@@]1(Cc2ccc(F)cc2)[C@H]2c3cc(C(=O)N4CCCC4)n(Cc4ccc(S(C)(=O)=O)cc4)c3C[C@H]2CN1C(=O)c1ccccc1`, the composite z-score in assay [1] is 0.845 (inactive); with XIP peptide (Xip251-270) it was 0.116. The z-score in assay [2] is -1.46; in assay [3] it was -4.4 (inactive); in assay [4], 0.396 (inactive); in assay [5], 0.172 (inactive).
As to `Cc1ccc(S[C@]2(C(=O)NC3CC3)CC(=O)N(Cc3ccccc3)[C@@H]2c2ccc(CO)cc2I)cc1`, the figures for the composite z-score (in assay [1]; in the assay with XIP peptide (Xip251-270)) were 0.135 (inactive) and 0.387, respectively. Besides, the z-score is -0.0873 in assay [2], -2.79 (inactive) in assay [3], 0.327 (inactive) in assay [4] and 0.794 (inactive) in assay [5].
Consider `CCOC(=O)C[C@H]1[C@H](OC(=O)c2ccc(C(=O)c3ccccc3)cc2)[C@@H](NC(=O)c2ccccc2)c2cc(OCCCO)ccc2N1C(=O)Cc1ccc(OC)cc1`, for which the composite z-score in assay [1] is -0.0614 (inactive); with XIP peptide (Xip251-270) it was 0.511. Also, the z-score in assay [2] is 0.4; in assay [3], -1.99 (inactive); in assay [4], 0.119 (inactive); in assay [5] it was 0.134 (inactive).
As to `COC(=O)C(CC#Cc1ccc2c(c1)[C@]1(C(=O)N2)[C@H](C(=O)Nc2nc3ccccc3s2)[C@H]2C(=O)O[C@H](c3ccccc3)[C@H](c3ccccc3)N2[C@@H]1c1ccccc1OCCO)C(=O)OC`, the composite z-score in assay [1] was 1.5 (inactive); in the assay on XIP peptide (Xip251-270), 0.815. In addition, the z-score in assay [2] was -2.02; in assay [3] it was 2.38 (inactive); in assay [4], 0.0018 (inactive); in assay [5], 0.304 (inactive).
As to `COc1cc2c(cc1O)C(c1cccs1)N(C)CC2` (configuration not stated), the results for the composite z-score (in assay [1]; in the assay on XIP peptide (Xip251-270)) were -0.721 (inactive) and 0.594, respectively. Further, the z-score in assay [2] was -1.12; in assay [3] it was -3.91 (inactive); in assay [4], -0.428 (inactive); in assay [5], -0.628 (inactive).
For the compound `CN(C)CCCC[C@@H]1NC(=O)[C@@H]2C[C@H](C(=O)NCCCCCCN)[C@H](c3cccc(OCCO)c3)N2C1=O`, the figures for the composite z-score (in assay [1]; with XIP peptide (Xip251-270)) were 1.57 (inactive) and 0.919, respectively. Moreover, the z-score in assay [2] is 0.0561; in assay [3], -3.85 (inactive); in assay [4], -0.945 (inactive); in assay [5] it was -0.708 (inactive).
For the compound `C=CCOC(=O)[C@H]1[C@@H]2C(=O)O[C@@H](c3ccccc3)[C@@H](c3ccccc3)N2[C@@H](c2ccc(OCCOC(=O)[C@H]3C[C@H]4C(=O)N[C@@H](CCCCNC(C)=O)C(=O)N4[C@H]3c3cccc(OCCO)c3)cc2)[C@]12C(=O)Nc1ccccc12`, the composite z-score is 0.899 (inactive) in assay [1] and 0.528 in the assay with XIP peptide (Xip251-270). Moreover, the z-score in assay [2] is -1.69; in assay [3], -1.77 (inactive); in assay [4] it was -0.843 (inactive); in assay [5], -0.373 (inactive).
For the compound `COCCOC(=O)N1C(=O)[C@@]2(c3cc(C#CCNC(N)=O)ccc31)[C@H](C(=O)Nc1nc3ccccc3s1)[C@H]1C(=O)O[C@H](c3ccccc3)[C@H](c3ccccc3)N1[C@@H]2c1ccc(OCCO)cc1`, the composite z-score was 0.113 (inactive) in assay [1] and -0.221 in the assay with XIP peptide (Xip251-270). The z-score in assay [2] was 0.764; in assay [3], 0.886 (inactive); in assay [4], -0.0719 (inactive); in assay [5], -0.0419 (inactive).
`COc1ccc([Si](C)(C)[C@@H]2[C@@H](CCO)O[C@]3(C(=O)N(Cc4ccc(N(C=O)c5ccccc5)cc4)c4ccccc43)[C@H]2C)cc1`: the composite z-score in assay [1] is -0.0075 (inactive); with XIP peptide (Xip251-270), -0.0404. For the same compound, the z-score in assay [2] was -2.7; in assay [3] it was -1.54 (inactive); in assay [4] it was -1.27 (inactive); in assay [5], -1.31 (inactive).
Regarding `C=C(COC)C(=O)CC[C@@H](OC(C)=O)c1ccc(CO)o1`, the composite z-score in assay [1] is 0.861 (inactive); in the assay on XIP peptide (Xip251-270) it was -0.0256. For the same compound, the z-score was 0.216 in assay [2], -3.72 (inactive) in assay [3], 0.293 (inactive) in assay [4] and 0.384 (inactive) in assay [5].
As for `CNS(=O)(=O)c1ccc(C)cc1`, the figures for the composite z-score (in assay [1]; in the assay with XIP peptide (Xip251-270)) were 0.493 (inactive) and -0.259, respectively. Moreover, the z-score in assay [2] is 0.749; in assay [3] it was -0.38 (inactive); in assay [4], -0.41 (inactive); in assay [5], -0.155 (inactive).
For the compound `COCCOC(=O)N1C(=O)[C@@]2(c3cc(C#CCC(C(=O)OC)C(=O)OC)ccc31)[C@H](c1ccccc1OCCO)N1[C@H](c3ccccc3)[C@H](c3ccccc3)OC(=O)[C@H]1[C@@H]2C(=O)NC[C@H](O)c1ccccc1`, the composite z-score in assay [1] was 1.42 (inactive); with XIP peptide (Xip251-270) it was 0.705. The z-score in assay [2] is -2.31; in assay [3] it was -1.77 (inactive); in assay [4], -0.0638 (inactive); in assay [5] it was -0.19 (inactive).
For the compound `CC(C)c1ccc(NN2C(C(O)c3ccc(B(O)O)cc3)C=CC3C(=O)N(c4ccccc4)C(=O)C32)cc1` (configuration not stated), the figures for the composite z-score (in assay [1]; in the assay with XIP peptide (Xip251-270)) were 1.04 (inactive) and 0.665, respectively. Moreover, the z-score in assay [2] was 0.101; in assay [3], -4.18 (inactive); in assay [4] it was -0.337 (inactive); in assay [5], -0.659 (inactive).
On to `CC(C)=CCCC(C)=CC(O)C1C=CC2C(=O)N(C)C(=O)C2N1Nc1ccccc1` (configuration not stated), for which the figures for the composite z-score (in assay [1]; in the assay with XIP peptide (Xip251-270)) were 0.438 (inactive) and 0.624, respectively. The z-score was -0.49 in assay [2], -3.34 (inactive) in assay [3], -1.1 (inactive) in assay [4] and -1.34 (inactive) in assay [5].
For the compound `CCCCC(CC)C(O)C1C=CC2C(=O)N(Cc3ccccc3)C(=O)C2N1n1cnnc1` (configuration not stated), the values for the composite z-score (in assay [1]; with XIP peptide (Xip251-270)) were 0.0978 (inactive) and 0.671, respectively. The z-score is -0.465 in assay [2], -3.42 (inactive) in assay [3], 0.419 (inactive) in assay [4] and -0.454 (inactive) in assay [5].
As for `C=CCOC(=O)[C@H]1[C@@H]2C(=O)O[C@@H](c3ccccc3)[C@@H](c3ccccc3)N2[C@@H](c2ccc(OCCOC(=O)[C@@H]3C[C@@H]4C(=O)N[C@@H](CC(C)C)C(=O)N4[C@@H]3c3ccc(O)cc3)cc2)[C@]12C(=O)Nc1ccccc12`, the composite z-score in assay [1] is 1.25 (inactive); in the assay on XIP peptide (Xip251-270) it was 0.802. For the same compound, the z-score was -1.66 in assay [2], -0.596 (inactive) in assay [3], 0.659 (inactive) in assay [4] and 0.991 (inactive) in assay [5].
In the case of `COc1ccc([C@H]2OC[C@@H]3C[C@@H](Cc4ccccc4)C(=O)N32)cc1`, the composite z-score was 0.617 (inactive) in assay [1] and 0.0682 in the assay on XIP peptide (Xip251-270). The z-score in assay [2] was 0.583; in assay [3], -1.06 (inactive); in assay [4], 0.375 (inactive); in assay [5] it was 0.0727 (inactive).
Take `O=C(c1ccccc1)N1C(=O)[C@]2(COC(c3ccc(OCCCO)cc3)=N2)Cc2ccccc21`: the composite z-score in assay [1] is 0.819 (inactive); in the assay on XIP peptide (Xip251-270), 0.908. Moreover, the z-score is -2.14 in assay [2], -5.86 (inactive) in assay [3], -0.255 (inactive) in assay [4] and -0.361 (inactive) in assay [5].
Consider `C[N+](C)(C)CCCCCCNC(=O)[C@@H]1C[C@@H]2C(=O)N[C@@H](Cc3ccccc3)C(=O)N2[C@@H]1c1cccc(OCCO)c1`, for which the composite z-score in assay [1] is 0.694 (inactive); in the assay on XIP peptide (Xip251-270), 0.814. Also, the z-score is -0.145 in assay [2], -4.83 (inactive) in assay [3], -0.362 (inactive) in assay [4] and -0.398 (inactive) in assay [5].
Consider `C=C(CCCC)/C(=C/C[C@H](OC(=O)c1ccncc1)c1ccccc1OCCO)c1cnc2ccccc2c1`, for which the figures for the composite z-score (in assay [1]; with XIP peptide (Xip251-270)) were 0.8 (inactive) and 0.575, respectively. For the same compound, the z-score in assay [2] is -2.96; in assay [3] it was -4.41 (inactive); in assay [4], 0.618 (inactive); in assay [5] it was 0.783 (inactive).
